The source made the active and inactive calls. Where a call stands in place of a potency, no number is given. Unless noted, calls come from the whole dose curve; as a rule, active = well fitted curve in the direction sought with a large enough effect in the repeat runs; inconclusive = weak or mixed curves; inactive = no such curve, though single readings can be large; an effect the other way counts as inactive or inconclusive.
Columns and labels:
[1] = qHTS assay to identify small molecule antagonists of the thyroid receptor (TR) signaling pathway - cell viability counter screen (AID 743064); note: nearly all actives have a fitted effect of over 50% in size; note: potency is the fitted concentration of half-maximal effect
In short: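 Rat GH3 pituitary tumor cells stably expressing two TR response elements driving luciferase were plated, rested 4 h, then dosed with library compounds and T3 (1 nM final). After 23.5 h at 37 °C, CellTiter-Fluor was added for 30 min and fluorescence recorded.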

[2] = qHTS assay to identify small molecule antagonists of the thyroid receptor (TR) signaling pathway (AID 743065); note: nearly all actives have a fitted effect of over 55% in size; note: potency is the fitted concentration of half-maximal effect
In short: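 GH3.TRE-Luc rat pituitary cells carrying two TR response elements driving luciferase were plated for 4 h, given compound plus 1 nM T3 (final), and incubated 23.5 h at 37 C. ONE-Glo luminescence measured reporter inhibition; CellTiter-Fluor fluorescence tracked cytotoxicity.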

[3] = test system: thyroid hormone receptor (rat, GH3 cells); assay: qHTS assay to identify small molecule agonists of the thyroid receptor (TR) signaling pathway (AID 743066; calls by dose curve)
[4] = qHTS assay to identify small molecule antagonists of the estrogen receptor alpha (ER-alpha) signaling pathway - cell viability counter screen (AID 743074; calls by dose curve; note: nearly all actives have a fitted effect of over 45% in size)
[5] = biological target: Estrogen receptor (Homo sapiens) (UniProt P03372); assay: qHTS assay to identify small molecule agonists of the estrogen receptor alpha (ER-alpha) signaling pathway (AID 743075; calls by dose curve; note: potency is the fitted concentration of half-maximal effect)
Sequence of Estrogen receptor (Homo sapiens) (P03372 whole entry, looked up): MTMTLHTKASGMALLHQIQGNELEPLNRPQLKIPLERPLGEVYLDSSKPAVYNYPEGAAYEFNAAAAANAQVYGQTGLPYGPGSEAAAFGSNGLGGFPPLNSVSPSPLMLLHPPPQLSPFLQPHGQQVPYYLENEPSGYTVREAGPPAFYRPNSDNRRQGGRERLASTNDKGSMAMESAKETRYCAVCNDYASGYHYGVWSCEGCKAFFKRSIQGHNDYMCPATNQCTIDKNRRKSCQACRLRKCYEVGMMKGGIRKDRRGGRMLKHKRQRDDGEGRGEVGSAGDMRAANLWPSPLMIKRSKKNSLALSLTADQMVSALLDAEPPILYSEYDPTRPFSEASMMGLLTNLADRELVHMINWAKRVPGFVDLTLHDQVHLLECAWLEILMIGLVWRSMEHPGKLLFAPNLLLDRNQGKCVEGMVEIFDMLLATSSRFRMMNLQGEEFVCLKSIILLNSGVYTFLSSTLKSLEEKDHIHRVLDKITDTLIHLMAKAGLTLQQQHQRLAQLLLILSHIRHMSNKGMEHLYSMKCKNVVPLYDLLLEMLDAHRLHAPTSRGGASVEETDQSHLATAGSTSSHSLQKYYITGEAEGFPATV

[6] = qHTS assay to identify small molecule antagonists of the estrogen receptor alpha (ER-alpha) signaling pathway using the BG1 cell line (AID 743080; calls by dose curve;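 note: BG1 cells stimulated with 17beta-estradiol alongside compound; series mostly up to about 70 µM; nearly all actives have a fitted effect of over 25% in size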)
In short: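 Endogenous full-length ER-alpha in BG1-Luc-4E2 cells drives a stably integrated 4×ERE luciferase gene; compounds were tested against 17beta-estradiol over 21.5 h, with luminescence and multiplexed viability fluorescence recorded.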

[7] = qHTS assay to identify small molecule antagonists of the estrogen receptor alpha (ER-alpha) signaling pathway using the BG1 cell line - cell viability counter screen (AID 743081);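 note: compound given together with 17beta-estradiol as the ER stimulus; series mostly up to about 70 µM; nearly all actives have a fitted effect of over 45% in size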
Aromatase (Homo sapiens) = Aromatase (Homo sapiens) (UniProt P11511); assay: qHTS assay to identify aromatase inhibitors (AID 743083); note: series mostly up to about 70 µM; nearly all actives have a fitted effect of over 55% in size
Sequence of Aromatase (Homo sapiens) (P11511 whole entry, looked up): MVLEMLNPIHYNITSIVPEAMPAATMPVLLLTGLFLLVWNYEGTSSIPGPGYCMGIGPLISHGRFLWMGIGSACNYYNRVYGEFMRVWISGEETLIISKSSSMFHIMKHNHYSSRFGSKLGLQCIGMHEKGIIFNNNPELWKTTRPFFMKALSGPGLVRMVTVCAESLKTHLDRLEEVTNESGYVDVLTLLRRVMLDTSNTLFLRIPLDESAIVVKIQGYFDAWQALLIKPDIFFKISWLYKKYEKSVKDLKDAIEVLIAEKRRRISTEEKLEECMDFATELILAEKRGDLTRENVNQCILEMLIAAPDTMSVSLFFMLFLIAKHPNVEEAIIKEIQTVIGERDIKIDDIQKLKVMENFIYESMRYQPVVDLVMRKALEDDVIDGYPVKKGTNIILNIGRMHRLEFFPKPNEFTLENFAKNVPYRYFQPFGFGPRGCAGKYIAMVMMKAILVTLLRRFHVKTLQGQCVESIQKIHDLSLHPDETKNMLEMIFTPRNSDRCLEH

[8] = qHTS assay to identify aromatase inhibitors - cell viability counter screen (AID 743084);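 note: cells stimulated with testosterone during compound exposure; nearly all actives have a fitted effect of over 55% in size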
[9] = biological target: Aryl hydrocarbon receptor (Homo sapiens) (UniProt P35869); assay: qHTS assay to identify small molecule that activate the aryl hydrocarbon receptor (AhR) signaling pathway (AID 743085); note: nearly all actives have a fitted effect of over 15% in size; note: potency is the fitted concentration of half-maximal effect;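 for activation: HG2L7.5c1 human HepG2 liver cells with stably integrated DRE-driven firefly reporter; series mostly up to about 70 µM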
Sequence of Aryl hydrocarbon receptor (Homo sapiens) (P35869 whole entry, looked up): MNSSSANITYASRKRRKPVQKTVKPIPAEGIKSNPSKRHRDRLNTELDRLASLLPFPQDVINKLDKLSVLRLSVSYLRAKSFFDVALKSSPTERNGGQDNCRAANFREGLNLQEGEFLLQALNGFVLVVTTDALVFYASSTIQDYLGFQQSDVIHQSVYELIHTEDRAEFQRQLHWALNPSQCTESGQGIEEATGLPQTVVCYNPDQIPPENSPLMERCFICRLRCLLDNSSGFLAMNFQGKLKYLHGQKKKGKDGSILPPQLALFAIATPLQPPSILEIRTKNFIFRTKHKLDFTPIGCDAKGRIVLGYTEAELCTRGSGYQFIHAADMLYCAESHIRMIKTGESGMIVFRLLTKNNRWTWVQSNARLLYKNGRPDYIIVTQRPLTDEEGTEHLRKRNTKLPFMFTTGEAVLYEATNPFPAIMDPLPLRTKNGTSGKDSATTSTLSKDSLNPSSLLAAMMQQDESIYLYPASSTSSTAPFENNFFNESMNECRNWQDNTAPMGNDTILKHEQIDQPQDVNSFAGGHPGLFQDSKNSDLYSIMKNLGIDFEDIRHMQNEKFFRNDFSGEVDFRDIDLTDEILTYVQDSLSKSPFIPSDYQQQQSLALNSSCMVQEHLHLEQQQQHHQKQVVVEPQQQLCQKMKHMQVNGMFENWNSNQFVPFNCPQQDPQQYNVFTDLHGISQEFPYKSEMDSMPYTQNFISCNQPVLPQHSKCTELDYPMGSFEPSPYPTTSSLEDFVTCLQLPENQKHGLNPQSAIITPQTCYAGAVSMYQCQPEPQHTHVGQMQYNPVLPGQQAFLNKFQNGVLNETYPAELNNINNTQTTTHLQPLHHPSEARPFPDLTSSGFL
In short: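 Compounds were tested in HepG2 hepatocellular carcinoma cells harbouring a stably integrated luciferase gene under control of 20 DREs. Increased reporter signal after 24 h treatment at 37C was taken as AhR activation.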

[10] = qHTS assay to identify small molecule that activate the aryl hydrocarbon receptor (AhR) signaling pathway - cell viability counter screen (AID 743086);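 note: HepG2 liver cells carrying the AhR DRE luciferase reporter; series mostly up to about 70 µM; nearly all actives have a fitted effect of over 45% in size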
In short: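 HepG2-AhR-luc (HG2L7.5c1) cells, 4000/well, were preincubated 5 h at 37C, exposed to compound in qHTS format for 24 hr at 37C, then given CellTiter-Fluor for 30 min; viability was read as fluorescence in the reporter wells.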

[11] = qHTS assay to identify small molecule antagonists of the peroxisome proliferator-activated receptor gamma (PPARg) signaling pathway - cell viability counter screen (AID 743194); note: nearly all actives have a fitted effect of over 55% in size
In short: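 PPARg-UAS-bla HEK293H cells were plated, rested 5 h at 37 C, then treated with compounds plus rosiglitazone (50 nM final) for 17 h at 37 C; viability was then read by CellTiter-Glo luminescence after 30 min at room temperature.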

[12] = qHTS assay for small molecule agonists of the antioxidant response element (ARE) signaling pathway - cell viability counter screen (AID 743203; calls by dose curve; note: nearly all actives have a fitted effect of over 55% in size)
In short: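 Luminescence read-out (CellTiter-Glo, 30 min at room temperature) measured cell viability in the same wells as the ARE beta-lactamase reporter. HepG2 ARE-bla cells were treated with compounds for 16 hrs at 37C/5% CO2.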

[13] = biological target: Estrogen receptor (Homo sapiens) (UniProt P03372); assay: qHTS assay to identify small molecule antagonists of the estrogen receptor alpha (ER-alpha) signaling pathway (AID 743069; active = well fitted curve in the direction sought with a large enough effect in the signal ratio in the repeat runs, not every such curve was filed as active; inconclusive = weak or mixed curves, or effect the other way; inactive = no such curve, though single readings can be large or run the other way; the % refers to the signal ratio)
In short: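 Screening used a UAS-driven beta-lactamase reporter integrated into HEK293 cells expressing ER-alpha, stimulated with 17beta-estradiol alongside test compounds over 18 hr at 37C; signal came from LiveBLAzer B/G FRET fluorescence.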

[14] = biological target: Estrogen receptor (Homo sapiens) (UniProt P03372); assay: qHTS assay to identify small molecule agonists of the estrogen receptor alpha (ER-alpha) signaling pathway using the BG1 cell line (AID 743079); note: nearly all actives have a fitted effect of over 20% in size; note: potency is the fitted concentration of half-maximal effect
[15] = biological target: Peroxisome proliferator-activated receptor gamma (Homo sapiens) (UniProt P37231); assay: qHTS assay to identify small molecule agonists of the peroxisome proliferator-activated receptor gamma (PPARg) signaling pathway (AID 743094; active = well fitted activation curve with a large enough effect in the signal ratio in the repeat runs, not every such curve was filed as active; inconclusive = weak or mixed curves, or effect the other way; inactive = no such curve, though single readings can be large or run the other way; the % refers to the signal ratio; note: potency is the fitted concentration of half-maximal effect)
Sequence of Peroxisome proliferator-activated receptor gamma (Homo sapiens) (P37231 whole entry, looked up): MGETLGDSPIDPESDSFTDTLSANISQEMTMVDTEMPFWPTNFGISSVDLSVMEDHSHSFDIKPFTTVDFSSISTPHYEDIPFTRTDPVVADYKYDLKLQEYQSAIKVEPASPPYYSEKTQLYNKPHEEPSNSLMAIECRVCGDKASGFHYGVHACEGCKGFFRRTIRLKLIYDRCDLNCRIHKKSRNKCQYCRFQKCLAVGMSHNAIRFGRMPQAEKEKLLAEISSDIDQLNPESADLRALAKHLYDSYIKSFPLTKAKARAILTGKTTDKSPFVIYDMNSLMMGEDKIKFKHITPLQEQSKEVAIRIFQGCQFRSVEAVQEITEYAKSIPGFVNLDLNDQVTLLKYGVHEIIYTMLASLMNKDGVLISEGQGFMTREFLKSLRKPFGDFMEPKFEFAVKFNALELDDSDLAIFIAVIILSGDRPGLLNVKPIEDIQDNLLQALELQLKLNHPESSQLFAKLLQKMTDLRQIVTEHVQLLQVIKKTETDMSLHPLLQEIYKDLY
In short: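 HEK293H PPARg-bla cells, 5 h settle at 37C/5% CO2; compound (DMSO) 17 h, 37C; B/G FRET substrate 1 h RT; fluorescence intensity read-out. qHTS format.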

[16] = qHTS assay for small molecule activators of the heat shock response signaling pathway - cell viability counter screen (AID 743209); note: nearly all actives have a fitted effect of over 50% in size
In short: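 HSE-bla HeLa; 1500 cells/well; overnight 37 C, 5% CO2; compound 5 h 37 C; LiveBLAzer B/G substrate 2.5 h RT; CellTiter-Glo 30 min RT; luminescence.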

[17] = qHTS assay for small molecule activators of the heat shock response signaling pathway (AID 743210; active = well fitted activation curve with a large enough effect in the signal ratio in the repeat runs, with a control signal flat, not every such curve was filed as active; inconclusive = weak or mixed curves; the % refers to the signal ratio;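 note: HeLa cells with beta-lactamase reporter driven by heat shock elements; series mostly up to about 63 µM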)
In short: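 Activation of heat shock element-controlled beta-lactamase expression is measured in HeLa cells by LiveBLAzer FRET fluorescence, with compound exposure lasting 5 h at 37 C and substrate loading 2.5 h at room temperature.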

[18] = biological target: Peroxisome proliferator-activated receptor gamma (Homo sapiens) (UniProt P37231); assay: qHTS assay to identify small molecule antagonists of the peroxisome proliferator-activated receptor gamma (PPARg) signaling pathway (AID 743191; calls by dose curve; note: series mostly up to about 63 µM; nearly all actives have a fitted effect of over 30% in size)
In short: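 GeneBLAzer PPARg UAS-bla HEK293H cells carrying a UAS-driven beta-lactamase reporter were plated at 3000 cells/well, preincubated 5 h at 37C, then given compound for 17 h at 37C; LiveBLAzer B/G FRET substrate was read after 1 h at room temperature.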

[19] = qHTS assay for small molecule agonists of the antioxidant response element (ARE) signaling pathway (AID 743202; active = well fitted activation curve with a large enough effect in the signal ratio in the repeat runs, not every such curve was filed as active; inconclusive = weak or mixed curves, or effect the other way; inactive = no such curve, though single readings can be large or run the other way; the % refers to the signal ratio; note: potency is the fitted concentration of half-maximal effect)
In short: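 Steps: seed ARE-bla HepG2 cells (2,000/well); incubate 5 h at 37 C; add compounds by pin tool; incubate 16 h at 37 C; add FRET substrate; read fluorescence after 2 h at RT.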

Compound	Potency [1]	Potency [2]	Potency [3]	outcome [4]	Potency [5]	Potency [6]	Potency [7]	Potency (Aromatase (Homo sapiens))	Potency [8]	Potency [9]	Potency [10]	Potency [11]	Potency [12]	Potency [13]	Potency [14]	Potency [15]	Potency [16]	outcome [17]	Potency [18]	Potency [19]
CCCCCCCCCCCCC(=O)O	inactive	inactive	inactive	inactive	inactive	inactive	inactive	inactive	inactive	inactive	inactive	inactive	inactive							
CCN(CC)CCc1nc(-c2ccccc2)no1	inactive	inactive	inactive	inactive	inactive		inactive	inactive	inactive	inactive	inactive	inactive	inactive	inactive	inactive	inactive	inactive	inactive		
C=Cc1c(C)c2cc3[nH]c(cc4nc(cc5nc(cc1[nH]2)C(C)=C5CCC(=O)O)C(CCC(=O)O)=C4C)c(C)c3C=C	inactive	inactive	inactive	inactive	4.25 µM [inconclusive] (active)	inactive	inactive	inactive	inactive	inactive	inactive	inactive	inactive		1.06 µM (active)	inactive	inactive			
CCOc1cc(OCC)c(C(=O)CCC(=O)O)cc1OCC	inactive	inactive	inactive	inactive	inactive	inactive	inactive	inactive	inactive	inactive	inactive	inactive	inactive		inactive		inactive	inactive		
CC/C(=C\C(=N/O)C(N)=O)C(C)[N+](=O)[O-] (stereo not drawn)	inactive	inactive	inactive	inactive	inactive	inactive	inactive	inactive	inactive	inactive	inactive	inactive	inactive		inactive		inactive		inactive	
CC(=O)N(O)CCCCCNC(=O)CCC(=O)N(O)CCCCCNC(=O)CCC(=O)N(O)CCCCCN	inactive	inactive	inactive	inactive	inactive	inactive	inactive	inactive	inactive		inactive	inactive	inactive	inactive	inactive	inactive	inactive	inactive		
CCCCOCCOCCOCCOCCO	inactive	inactive	inactive	inactive	inactive	inactive	inactive	inactive	inactive	inactive	inactive		inactive	inactive		inactive	inactive	inactive		inactive
Nc1ccc(C(=O)Nc2ccccc2N)cc1	18.8 µM (active)	29.8 µM (active)	inactive	inactive	inactive		inactive	inactive	inactive	26.6 µM (active)	inactive	inactive			33.5 µM (active)	9.52 µM (active)	inactive			
CC[C@H](C)[C@@H](C(=O)O)n1sc2ccccc2c1=O	inactive	inactive	inactive	inactive	inactive	inactive	inactive	inactive	inactive		inactive	inactive	inactive	inactive	inactive	inactive	inactive	inactive		
OC(CCN1CCCCC1)(c1ccccc1)C1CCCCC1 (stereo not drawn)	inactive	inactive	inactive	inactive	inactive		inactive	inactive	inactive	inactive	inactive		inactive	inactive	inactive	inactive	inactive	inactive		inactive
O=C(c1ccc(O)cc1)c1ccc(O)cc1	inactive	inactive	inactive	inactive	17.4 µM [inconclusive] (active)	inactive	inactive	inactive	inactive		inactive	inactive			2.73 µM (active)	inactive	inactive	inactive	inactive	inactive
CC(=O)O[C@@H]1C(=O)O[C@@H]2[C@H]1OC(=O)[C@@H]2OC(C)=O	inactive	inactive	inactive	inactive	inactive	inactive	inactive	inactive	inactive	inactive	inactive	inactive	inactive	inactive		inactive	inactive	inactive		10.6 µM (active)
C=C(C)C(=O)OCCOc1ccccc1	inactive	inactive	inactive	inactive	inactive	inactive	inactive		inactive	inactive	inactive	inactive	inactive		43.3 µM (active)	inactive	inactive		inactive	inactive
CCOC(=O)C1=NN(c2ccccc2)C(=O)C1	inactive	inactive	inactive	inactive	inactive	inactive	inactive	inactive	inactive	inactive	inactive				inactive		inactive	inactive	inactive	inactive
NC(N)=N/N=C/c1c(Cl)cccc1Cl	23.7 µM (active)	23.7 µM (active)	inactive	inactive	inactive	inactive		inactive		inactive	inactive		inactive		inactive	inactive	inactive	inactive	inactive	
